According to PubChem BioAssay (NCI):
This is part of a sample that, as a whole, favours compounds with a hit. Of some 79,000 tested, about 15% had one in any assay. No stated cut-off is given here; in the data, active means growth inhibition above about 70%; inactive means the rest.

Legend:
[1] = NCI Yeast Anticancer Drug Screen. Data for the rad50 strain (AID 155);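 further: 0% = growth of vehicle-only cultures of the same strain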; settings: S. cerevisiae rad50 strain growth inhibition; at 50.0 µM; hits give high values
How it was run: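 Inhibition values express reduced yeast growth in compound-treated cultures relative to vehicle-treated controls.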

[2] = NCI Yeast Anticancer Drug Screen. Data for the mec2-1 strain (AID 157); settings: S. cerevisiae mec2-1 strain, at 50.0 µM, hits give high values
How it was run: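 Cells of the genetically defined mec2-1 yeast strain are incubated with test compound. Inhibition of growth is calculated against vehicle-treated controls.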

[3] = NCI Yeast Anticancer Drug Screen. Data for the sgs1 mgt1 strain (AID 161);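 further: 0% = growth of cultures given vehicle only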; settings: S. cerevisiae sgs1 mgt1 strain, at 50.0 µM, hits give high values
How it was run: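 Inhibition of yeast growth, normalised to vehicle-treated controls, is reported for a strain bearing genetic alterations in DNA damage repair.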

[4] = NCI Yeast Anticancer Drug Screen. Data for the cln2 rad14 strain (AID 165);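 further: 0% = growth equal to vehicle treated cultures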; settings: S. cerevisiae cln2 rad14 strain, at 50.0 µM, hits give high values
How it was run: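 The screen exposed genetically defined yeast (cln2 rad14) to test compounds and scored growth inhibition relative to vehicle-treated controls.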

[5] = NCI Yeast Anticancer Drug Screen. Data for the bub3 strain (AID 167); settings: S. cerevisiae bub3 mutant strain, at 50.0 µM, hits give high values
How it was run: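 Steps: expose the mutant yeast strain to compound; grow alongside vehicle-treated cultures; measure growth; express inhibition against the vehicle cultures.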

[6] = NCI Yeast Anticancer Drug Screen. Data for the mlh1 rad18 strain (AID 175); settings: S. cerevisiae mlh1 rad18 strain growth inhibition; at 50.0 µM; hits give high values
How it was run: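 Compound-treated yeast growth, normalised to vehicle controls. Strain bears defined DNA repair mutations.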

Measured: growth inhibition

Cc1ccc(S(=O)(=O)CC(=O)NC(N)=O)cc1
inactive: [1] -5% | [2] -1.1% | [3] -5.2% | [4] -2.1% | [5] -1.15% | [6] -7.3%

COC(=O)Nc1cn2cc(C(=O)c3cccs3)ccc2n1
inactive: [1] -2.5% | [2] -21.5% | [3] -9.95% | [4] -10.5% | [5] -42% | [6] -53.2%

O=c1cc(CC(O)(C(F)(F)Cl)C(F)(F)Cl)[nH]n1-c1ccccc1
inactive: [1] -27.9% | [2] 4.05% | [3] -7.75% | [4] 11.4% | [5] -22.1% | [6] -5.65%

CC(C)O[Si](OC(C)C)(OC(C)C)OC(C)C
inactive: [1] 13.2% | [2] -16.1% | [3] -8.7% | [4] -3.25% | [5] 9.9% | [6] 2.6%

OCCN(Cc1ccccc1)C(c1ccccc1)C(O)c1ccccc1 (centres undefined)
inactive: [1] -2.8% | [2] 7.65% | [3] 24.2% | [4] 29.2% | [5] 1.7% | [6] 1.3%

CC(=O)NC1(C#N)c2ccccc2-c2ccccc21
inactive: [1] 18.6% | [2] 4.2% | [3] 18.9% | [4] 9.3% | [5] 5.25% | [6] 4.55%

Oc1cc2oc3cc(O)c(O)cc3c2cc1O
inactive: [1] 7% | [2] 10.4% | [3] 9.85% | [4] 35.4% | [5] 6.1% | [6] 23.9%

CC(=O)N1CCCCC1C/C(C)=N/O (centres undefined)
inactive: [1] 3.55% | [2] 11.6% | [3] -5.95% | [4] -5.6% | [5] 1.35% | [6] 3.3%

COc1ccccc1N=Nc1c(-c2ccccc2)nn(C(=O)CC(=O)Nc2cccc(C)c2)c1-c1ccccc1
inactive: [1] 29.1% | [2] 17.5% | [3] 4.9% | [4] 5.65% | [5] 52.5% | [6] 27.3%

COc1ccc(C(=O)O/N=C2/CCC/C2=C\c2ccccc2)cc1
inactive: [1] 13.8% | [2] 13.2% | [3] 33.6% | [4] 26.4% | [5] 10.9% | [6] 8.4%

C=C(C)C(=O)OC1C/C(CO)=C\C(O)C/C(C)=C/C2OC(=O)C(=C)C21 (centres undefined)
inactive: [1] 55% | [2] 31.1% | [3] 33.7% | [4] 48% | [5] 41.5% | [6] -46.7%

CC(CC(=O)Nc1ccc(NC(=O)CC(C)N=NC(N)=S)cc1)N=NC(N)=S (centres undefined)
inactive: [1] 30.6% | [2] 3.95% | [3] -5.35% | [4] -27.2% | [5] 1.75% | [6] 14%

O=C(/C=C(/Nc1ccccc1)c1ccccc1)c1ccccc1
inactive: [1] 7.3% | [2] 11.4% | [3] 8.9% | [4] 35.5% | [5] 15.9% | [6] 34.2%

O=C1C[C@@H]2[C@@H](CCC23CCCC3)N1
inactive: [1] 17.8% | [2] 12.9% | [3] -9.75% | [4] 20.4% | [5] 15.2% | [6] 20.6%

Cc1no[n+]([O-])c1C(=O)NN
inactive: [1] 6.35% | [2] 6.6% | [3] -14.3% | [4] -46.8% | [5] -20.1% | [6] -12.4%

CCB1OC2C(COC(C)=O)OC(OC(C)=O)C2O1 (centres undefined)
inactive: [1] -7.4% | [2] -9.6% | [3] -9.55% | [4] -9.25% | [5] -6.9% | [6] -10.1%

Nc1c(F)c(F)c(C(=O)O)c(F)c1F
inactive: [1] -16.1% | [2] -20.6% | [3] -10.4% | [4] -3.9% | [5] -4.8% | [6] -29.4%

CSCCC(NCCC#N)C(=O)O (centres undefined)
inactive: [1] -7.05% | [2] 19.4% | [3] 8.45% | [4] -12.9% | [5] -27.9% | [6] 2.85%

CCOC(=O)Nc1ccccc1
inactive: [1] -1.65% | [2] 12.3% | [3] 1.55% | [4] -4.15% | [5] -6.8% | [6] 22.7%

BrCCOC(OCCBr)(c1ccccc1)c1ccccc1
inactive: [1] 19.8% | [2] -10.9% | [3] 2.3% | [4] 11.5% | [5] 4.95% | [6] 6.3%

S=C(c1ccccc1)N1CCCCC1
inactive: [1] 8% | [2] -1.7% | [3] 0.45% | [4] -23.4% | [5] 16.3% | [6] 4.05%

CN1C(=O)CCC1(O)C1C=CC=CC1 (centres undefined)
inactive: [1] 16.8% | [2] 7.55% | [3] 1.75% | [4] 16.9% | [5] -4.9% | [6] -2.85%

CCCCNCCCC
inactive: [1] 2.15% | [2] 2% | [3] -27.1% | [4] -3.65% | [5] -8% | [6] -16.6%

COc1ccc(NC=O)c(C(O)CCNC(C)=O)c1 (centres undefined)
inactive: [1] -15.4% | [2] -10.1% | [3] -19.6% | [4] 0.45% | [5] -39.1% | [6] -34.5%

COc1cc(C=O)ccc1OC(=O)Nc1cc(Cl)ccc1C
inactive: [1] 6.6% | [2] 6.7% | [3] 10.8% | [4] 5.75% | [5] 13.2% | [6] 8.85%

C/C=N/Nc1ccccc1
inactive: [1] 24.8% | [2] -1.4% | [3] 18.2% | [4] 32.9% | [5] 31.9% | [6] 30%

COC(=O)C1(C)CCCC2(C)C1CCC13OC1C1(C(C)C)OC1CC23 (centres undefined)
inactive: [1] 5.1% | [2] -20.6% | [3] 11.1% | [4] -26.4% | [5] -3% | [6] 8.2%

CC1=CC(O)(Cc2ccccc2)CC(C)(C)C1 (centres undefined)
inactive: [1] 2.1% | [2] -36.2% | [3] -17.9% | [4] -0.9% | [5] -27.9% | [6] -28.9%

O=c1[nH]cc(CNc2ccccc2)c(=O)[nH]1
inactive: [1] -5.5% | [2] 4.75% | [3] -9.45% | [4] -27.8% | [5] -18.2% | [6] 8.5%

COc1cc(OC)c(N=Nc2c(C)nc(N)nc2-c2ccccc2)cc1Cl
inactive: [1] 44.6% | [2] 5.45% | [3] 19.2% | [4] 20.3% | [5] 4.6% | [6] 23.9%

O=C(C[n+]1ccccc1)c1ccc([N+](=O)[O-])cc1
inactive: [1] -3.35% | [2] -2.2% | [3] -4.45% | [4] -30.1% | [5] -6.7% | [6] 38.7%

N=c1nc(N)ss1
inactive: [1] 15.8% | [2] 5.85% | [3] 16.4% | [4] -31.6% | [5] 21.7% | [6] 44%

CS(=O)(=O)OC1C(OC(=O)c2ccccc2)COC(OCc2ccccc2)C1OS(C)(=O)=O (centres undefined)
inactive: [1] -5.4% | [2] 13.2% | [3] -11.9% | [4] -13.3% | [5] 5.35% | [6] 5.7%

CS(=O)(=O)c1ccc(/C=C2/C=Cc3ccccc32)cc1
inactive: [1] 19.1% | [2] 13.2% | [3] 6.35% | [4] 15.4% | [5] 30.2% | [6] 14.7%

O=c1c(-c2ccccc2)c2oc(c1-c1ccccc1)CS(=O)(=O)CCC2
inactive: [1] 21.9% | [2] 20.2% | [3] 16% | [4] 12.3% | [5] 8.15% | [6] -2.35%

O=S(=O)(NCC(Cl)CCl)c1ccccc1 (centres undefined)
inactive: [1] 0.7% | [2] -2.8% | [3] -12.7% | [4] 3.85% | [5] 3.55% | [6] 5%

COc1ccc(C(=O)C2CCC(C(=O)O)C2)cc1 (centres undefined)
inactive: [1] -25.4% | [2] -27.9% | [3] -5.35% | [4] -6.35% | [5] -21.9% | [6] -13.2%

CCCC(=O)OCc1ccccc1
inactive: [1] 14.4% | [2] 11.9% | [3] -6.9% | [4] -15.8% | [5] -5.15% | [6] -7.85%

COc1ccc(Nc2cnc3cc(N)ccc3n2)cc1OC
inactive: [1] -15.3% | [2] -21.6% | [3] -38.5% | [4] -8.35% | [5] -30.3% | [6] 1.7%
